Results on 40 sequences are retold here after the supplement of paper PMC6555819.

The experiment relates to VDR:RXRa (NR concentration 270 nM, RXRa partner concentration 90 nM). The experiment is described as follows: PBM binding z-score (relative to random genomic background probes); higher = stronger binding; sequences stand for … in GC…GCGATTGACAGCGTAGAATGAAGG
On the procedure:
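Protein-binding microarray (Agilent 4x180K custom design, double-stranded 60-nt probes: 5' GC cap, 34-nt variable region, 24-nt constant primer region; full probe sequence given). Purified or IVT nuclear receptor:RXRα heterodimers (3:1 NR:RXRα, mostly 270:90 nM) or homodimers were incubated for 1 h in PBS with 2% milk and no ligand, then detected with Alexa488 antibodies. Fluorescence from o1-orientation probes (~5 replicates averaged) was converted to z-scores against 500 random hg19 background probes. Variable regions are seed direct-repeat (DR0–DR5) sites, all their single-nucleotide variants and half-site ablations.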
In the case of TCTTGTAGATCAAGCGGGTTAAGAAAGCCTGAGT, the PBM binding z-score came to 0.54.

The sequence CGAACTAGGTCATTGACAGTACAGTGAATAGTAA showed a PBM binding z-score of 2.57.

Consider TATCCTAGGTCATGGGCCAGTATACCACGCGAAC, for which the PBM binding z-score stood at 2.75.

Take GCTGCTAGGGCAACTGATGGTCAGCTAAAGCTCG: the PBM binding z-score was -0.881.

TGAATGAGGTTATAAGGTCAGGGAACGTTGCAAA yielded a PBM binding z-score of 4.04.

In turn, CCTTACGGGTCAAGGTTATGGCACGGGTGGTACG returned a PBM binding z-score of 3.53.

TCTCGGAGGACACGAAAGCTCAGAGCTCGACATC gave a PBM binding z-score of -0.282.

As for GCTAGTTGGTCAGTCAAAGGTCACACACCGGTCG, the PBM binding z-score was determined as 4.3.

For the sequence ATATGTAGGTTATCGGATCATTCAGTTTGCGCAT, the PBM binding z-score stood at 1.58.

On to AGAATGAGGTTACCAAAGATCAGGTAAACGCTTG, for which the PBM binding z-score stood at 1.44.

Take TCTTGTAGAGCAGCAGGTTAAGAAAGCTGGCCAA: the PBM binding z-score is -0.353.

Consider AATACAGGGTCACTAGACCAGAGTAGGTACGAAT, for which the PBM binding z-score worked out at 3.98.

On to TCTTGTAGATCAGCAGGTCAAGAAAGCTGGCCAA, for which the PBM binding z-score was determined as 1.17.

In the case of ATATGTAGGTTATCGGGTCATCCAGTTTGCGCAT, the PBM binding z-score amounted to 5.43.

TATACAGAGTCAAAGGCCAGAGTACGAATGTCGA showed a PBM binding z-score of 0.241.

As to CAAATTAGGTCACAGAGGTCAAAGTCCGTGCGTA, the PBM binding z-score came out at 8.12.

For GGATCGAGGGCATTCGAGTTGATAGCATGGCGAT, the PBM binding z-score is 3.52.

Sequence TGTGCTAGGTCAGTTGGTCAGCTAACGAGCTGCC registered a PBM binding z-score of -0.0889.

In the case of TCATATAGGTAAATGCTAGGTGAAGGTCCGATCT, the PBM binding z-score came out at 0.873.

In turn, CGTCCAAGGTCAGCACGTCAGTGAAAGCGACGTG had a PBM binding z-score of 2.46.

For the sequence ACTTACGGGTCAACGATGTTATAGCACGCGTATA, the PBM binding z-score was 4.93.

Sequence ATCTCAAGGTAAAGATAGTTCAGTGAATGCAAAT registered a PBM binding z-score of 1.37.

Take GTACCAAGGAGAATAGGTCGTTGATGAGTAGGCG: the PBM binding z-score stood at 0.0366.

CGAACTAGGTCAGAACAGGACAGCGAAGGATGAT returned a PBM binding z-score of 0.817.

Regarding CCTACTGGGCCAAGTTCATTGATCAGTCAAAGCA, the PBM binding z-score was 2.89.

The sequence ATATGTAGGTTACATTCGGGTCATTCAGGCTATG registered a PBM binding z-score of 4.24.

In turn, ACTATTAGTTGAGACGAGGGCAACTGATAGGTTG came in with a PBM binding z-score of 0.583.

In turn, TAGCCTAGGTCATTGAGGGGCCAGTATAGAAAGC yielded a PBM binding z-score of 3.07.

For AGAACGAGGGCAATCAGTTGATAGCACGGGTGGC, the PBM binding z-score was found to be 2.58.

TAGCCTAGGGCATTGGGCCAGTATAGTACGCATC: the PBM binding z-score was -0.414.

Take AGAATGAGGTTCTACGTAGATCAGGGAAGAAAGT: the PBM binding z-score was -0.436.

In turn, GATACAGGATCAAGGCCAGAGTACGCGTATTGAT displayed a PBM binding z-score of -0.308.

On to CCCGACAGGTGAGAAGGTAACTCAGCCTCGATTA, for which the PBM binding z-score was -0.17.

With ACTAGCAGGCCAACTTTGGGTCACTCAAACAAAG, the PBM binding z-score amounted to 0.536.

On to CCTAGCAGGCCAATCTGGGTCACTCAGGGCTTGA, for which the PBM binding z-score came to 0.721.

For the sequence TAGCCTAGGTCATTCAGAGGCCAGTATAGAAAGC, the PBM binding z-score was 2.84.

The sequence CCGACTGGGGCATAAGGTTACCATAAGCCAGCCC returned a PBM binding z-score of -0.0909.

For ACTAGTTGGTCAGCTCAGGTCACACACAATTCGG, the PBM binding z-score amounted to 2.23.

The sequence TCTATTAGTTGATTAGGGCAACCGTAACAGCGGA displayed a PBM binding z-score of 0.769.

In the case of CATACTAGGTCAAGAGGTCAAAGTCCGCTTCCCG, the PBM binding z-score stood at 6.01.
